Laboratory results published in ChEMBL document CHEMBL4513216, “Probing the Open Global Health Chemical Diversity Library for Multistage-Active Starting Points for Next-Generation Antimalarials” (ACS Infect Dis, 2020).
Out of some 69,000 compounds screened, about 8,600 (12%) showed an effect of 50% or more. The list comes from a sample in which strong results are over-represented; it also holds similar structures and randomly drawn compounds.

test system: Plasmodium berghei; test: Screen against P. berghei liver stage (PbLuc), transformed with Luciferase, at 10uM; type: functional, HepG2; conditions: tested at 10 uM

Row | Structure (SMILES) | INHIBITION
1 | O=C(C1CCOCC1)N1CCOCC(Cc2ncccn2)C1 (stereo unspecified) | 19.3%
2 | CC(=O)N1CCN(CC(N)=O)CC(COc2ccccc2)C1 (stereo unspecified) | -17.7%
3 | CCC1(C(=O)O)CCCN(C(=O)c2ccc(N3CCN(C)CC3)cc2)C1 (stereo unspecified) | 33.7%
4 | CC(C)c1nnc(N2C[C@H]3CC[C@@H](C2)N(Cc2ccccc2)C3)s1 | 87.2%
5 | O=C(c1ccsc1)N1CCO[C@@H]2CN(Cc3ccco3)CC[C@@H]2C1 | 44.8%
6 | CC[C@H](Nc1nc(C(C)C)nc2c1cnn2C)c1ccccc1 | 53.6%
7 | Cc1cccc(CN2CCO[C@@H]3CC(COc4ccccn4)C[C@H]32)n1 (stereo partly specified) | 35.5%
8 | Cc1occc1C(=O)N1CCC2(CC1)CC(OCc1ccccn1)CO2 (stereo unspecified) | 31.1%
9 | O=C([C@H]1CN(Cc2ccoc2)C[C@H]2OCC[C@@H]12)N1CCCCO1 | 39.4%
10 | COc1cccc(CNC(=O)c2nc3c(o2)CN(C(=O)N(C)C)C3)c1 | 48.2%
11 | CCCc1ncc(C(=O)c2ccc(OC)cc2)n1C | 0.29%
12 | CCC(=O)N1CCN(C(=O)Nc2cccc(C#N)c2)[C@H]2CS(=O)(=O)C[C@H]21 | -2.09%
13 | COCC1CN(c2ncccn2)Cc2cnn(CC3CC3)c21 (stereo unspecified) | 84.2%
14 | CCCC1CN(CC(C)C)C(=O)c2cccnc2O1 (stereo unspecified) | 6.34%
15 | CCC(=O)N1CCC(Cc2ccccc2-c2ccccc2F)(C(N)=O)C1 (stereo unspecified) | 29.2%
16 | CNC(=O)c1cccc(Nc2cnn(C)c2)c1 | 23.6%
17 | CN(C)S(=O)(=O)c1ccc(-c2nc(C#N)c(NC3CCCCC3)o2)o1 | 19.8%
18 | COc1ccc(CN2C[C@H]3CCC[C@@H](CN(C)C4CC4)[C@H]3C2)cn1 | -15.3%
19 | O=C(O)c1ccn(-c2cccc(NC(=O)c3ccccc3Cl)c2)n1 | 52.6%
20 | Cc1ccc(O)c(C(=O)N2CCOCC2c2c(C)nn(C)c2C)c1 (stereo unspecified) | -57.4%
21 | CCn1cc(NC(=O)CN2CCC(Oc3ccccc3C)CC2)c(C)n1 | -0.275%
22 | CN(Cc1n[nH]c2c1CCC2)C(=O)CCc1cc2n(n1)CCCNC2 | 0.72%

Row | Structure (SMILES) | INHIBITION
23 | CCn1ncnc1CN1CCC(CNC(=O)c2cccnc2O)C1 (stereo unspecified) | -11.3%
24 | O=C(Nc1nccs1)NC1CCN(Cc2ccccn2)CC1 | 17.4%
25 | CNS(=O)(=O)c1ccsc1C(=O)OC | 37.6%
26 | Cc1cccc(N2CCOCC3(C2)CN(c2ccoc2)C(=O)CO3)n1 (stereo unspecified) | 32.5%
27 | Cc1cc(C)c2nc(CN3CC[C@@H](O)C3)cc(O)c2c1 | 20.1%
28 | CC1CN(C)CCN1C(=O)c1cnn(-c2cccc(Cl)c2)c1 (stereo unspecified) | 74.4%
29 | CC1=N[C@@]2(CC[C@@H]3CN(CC(=O)N(C)C)C[C@@H]32)C(=O)N1CC(C)C | -6.32%
30 | c1ccc(-c2nccc(CNC3CCc4ncnn4C3)n2)cc1 (stereo unspecified) | 36.1%
31 | CCCOCCOC(=O)c1ccc2c(c1)[nH]c(=O)n2C | 26.6%
32 | CC(=O)Nc1ncc(S(=O)(=O)Nc2cccc(C)c2)s1 | 27.5%
33 | Cc1ccn2c(F)c(C(=O)N3CCC4(CCC(=O)N(C)C4)CC3)nc2c1 | 20.5%
34 | O=C(NCC1CC1)c1cc2c(s1)CCN2C(=O)c1cccnc1 | -26.1%
35 | COc1cccc(CNCc2c(C(C)C)nn(C)c2N(C)C)c1OC | -7.84%
36 | O=C(c1cc(-c2cn[nH]c2)nc2cc(F)ccc12)N1CCS(=O)(=O)CC1 | 79.9%
37 | c1cncc(OC[C@@]23CCC[C@@H]2CN(CC2CCOCC2)C3)c1 | 47.4%
38 | Cc1nccc(C(=O)N2CCCN(Cc3nccn3C(C)C)CC2)n1 | 29.3%
39 | CC[C@@H](CO)NC(=O)c1cccc(CCC(C)(C)O)c1 | 5.78%
40 | Cc1cnn(CC2CCCCN2CCCS(=O)(=O)N(C)C)c1 (stereo unspecified) | 13.3%
41 | COc1ccc(CN2CCOC3(CCCN(c4nnc(C)o4)C3)C2)cc1 (stereo unspecified) | 31.8%
42 | CN(C)C[C@H]1OC[C@@H]2CN(C(=O)NCc3cccnc3)CC[C@@H]21 | 5.63%
43 | CCNS(=O)(=O)c1ccc(C)c(C(=O)N(C)Cc2ccccc2C)c1 | 67.3%
44 | CSCC(=O)Nc1cccc(Oc2ccccn2)c1 | -9.93%

Row | Structure (SMILES) | INHIBITION
45 | Cc1nc(CN(C)CC2CCCN2c2cccnn2)nc2ccccc12 (stereo unspecified) | 60.9%
46 | Cc1noc(C)c1CN1CC[C@H]2C[C@@H](c3ccncn3)O[C@@H]2C1 | 21.6%
47 | Cc1cnc(N2C[C@@H]3[C@@H](C2)OCC(=O)N3CC(C)C)nc1 | 40.8%
48 | COCCN1C[C@H]2[C@@H](C1)N(C(=O)c1cccc(OC)c1)CC[C@H]2OC | 9.63%
49 | OCC1(O)CCN(Cc2noc(-c3ccccc3)n2)CC1 | 20.3%
50 | COc1ccnc(N2CCN(CC(=O)N3CCC(C)CC3)CC2)n1 | -22.9%
51 | CCN(CC)S(=O)(=O)c1cc(NC(=O)CCc2cscn2)ccc1C | 28.9%
52 | Cc1cc(C(=O)NCC(C)N2CCc3ccccc32)no1 (stereo unspecified) | 21.8%
53 | Cc1nn(C)c(C)c1C1COCCN1C(=O)c1ccc(Cl)o1 (stereo unspecified) | -16%
54 | O=C(CC1CC1)N1CC[C@H]2[C@@H]1CCC(=O)N2Cc1ccncc1 | 29%
55 | COCCN(C)C[C@@H]1CCC[C@@H]2CN(c3ncccn3)C[C@@H]21 | 26%
56 | Cc1cccn2c(=O)cc(OC(=O)c3ccccc3)nc12 | -19.7%
57 | COCCN(Cc1cccnc1)S(=O)(=O)c1cc(C)ccc1F | 59.4%
58 | CC(C)n1ccnc1CN1CCCN(C(=O)c2cscn2)CC1 | 54.9%
59 | Cc1cnn(CCNCC(=O)NCC2(c3ccccc3)CC2)c1 | 17.5%
60 | CS(=O)(=O)N1C[C@@H]2COC[C@]2(C(=O)NCCc2cccs2)C1 | 24.9%
61 | CC(C)(C)c1nc(CN2CCC(c3nc4cc(Cl)ccc4o3)CC2)no1 | 56.9%
62 | CCS(=O)(=O)N1Cc2c(Cn3ccnc3)nn(C)c2C1 | 26.5%
63 | CCCc1n[nH]c(C2CN(C(=O)CCn3nc(C)cc3C)CCO2)n1 (stereo unspecified) | 34.6%
64 | CN1CCN(c2cc(CNC(=O)c3cnccn3)ccn2)CC1 | 35.3%
65 | O=C(CCc1nccs1)N1CCN(c2ncccn2)CC1 | 26.1%
66 | Cc1cc(C)c(CNC(=O)NCCNc2ncccn2)c(=O)[nH]1 | 25.7%

Row | Structure (SMILES) | INHIBITION
67 | Cc1nnc(N2CCCC3(CN(Cc4cnn(C)c4)CCO3)C2)o1 (stereo unspecified) | 41.2%
68 | Cc1cccc(S(=O)(=O)N2CC[C@H]3CO[C@H](CN(C)C)[C@H]3C2)c1 | -1.55%
69 | CCOCC(=O)Nc1ncn(Cc2cccc(Br)c2)n1 | 61.8%
70 | COCCN1CCOCC12CCN(c1nccs1)CC2 | 53.9%
71 | Cc1cnn(CCNCC(O)COc2ccc(Cl)cc2)c1 (stereo unspecified) | 45.8%
72 | COc1ccc(OC)c(C2CC(=O)Nc3nc(N4CCOCC4)sc32)c1 (stereo unspecified) | 7.66%
73 | COc1cc(CNc2cnn(CC(F)F)c2)ccc1O | 21.9%
74 | CN(Cc1ccc(-n2cccn2)cc1)c1cc(N)nc(N)n1 | 82.2%
75 | COc1ccc(C(=O)N2CCN(C(=O)CCCc3cn[nH]c3)CC2)cc1 | 26.4%
76 | CNC(=O)CCC(=O)N1CCOC(c2ccc3cc(OC)ccc3c2)C1 (stereo unspecified) | 78.15%
77 | COc1cccc(F)c1CN1CCC(c2nccc(C)n2)C1 (stereo unspecified) | 1.35%
78 | c1cc2c(cc1Cn1cc(C3CCCNC3)nn1)CCCO2 (stereo unspecified) | 16.7%
79 | Cc1ccc(C(=O)NCCC2CCN(C)CC2)cc1N(C)S(C)(=O)=O | 42.1%
80 | COc1ccccc1C(=O)N1CCC(O)(c2cccc(C)c2C)CC1 | 24.2%
81 | COc1cccc2c1ccn2CCC(=O)N1CCC(C(=O)O)CC1 | 25.1%
82 | O=C(O)CCc1cc2n(n1)CCCN(C(=O)c1ccc(Cl)s1)C2 | 51.5%
83 | CCN1CC2(CC1=O)CN(Cc1cnn(C)c1)CCN(C(=O)N(C)C)C2 (stereo unspecified) | 20.9%
84 | O=C(c1cnco1)N1CCCC(Cc2cccc3ncccc23)C1 (stereo unspecified) | 51.2%
85 | Cn1ccnc1C1CCN(S(=O)(=O)c2ccc3[nH]c(=O)[nH]c3c2)CC1 | 62.9%
86 | CCC(=O)N1CCC(Cc2cnc(Nc3cnccn3)cn2)CC1 | 16.5%
87 | CN1C[C@H](c2ccccc2)[C@H]2CN(C(=O)Cc3cccc(O)c3)CC[C@H]21 | 43.7%
88 | Cc1cccc(CNCc2ccc(NC(=O)NC(C)C)cc2)c1 | 47.1%

Row | Structure (SMILES) | INHIBITION
89 | Cc1ncc(CN2CCc3c(nc4cc(C5CC5)nn4c3O)C2)n1C | 47.1%
90 | CCc1nc(C2CCCN(C(=O)c3cccc(C(N)=O)c3)C2)no1 (stereo unspecified) | 19.5%
91 | CC(C)(C)c1cnc(CN2CCC(NC(=O)CC3CCCC3)CC2)o1 | 28.7%
92 | O=C(CCn1ccc2ccccc21)N1CCN(Cc2cccnc2)CC1 | 64.9%
93 | CCC(CC)C(=O)N1CCOC2(COCCN(CC(=O)NC)C2)C1 (stereo unspecified) | -13%
94 | CNC(=O)C1(N2CCC[C@H]2C(=O)NC2CCOCC2)CCOCC1 | 15.4%
95 | Cc1nc(CNC(C)c2ccc(OCC(=O)NC3CC3)cc2)cs1 (stereo unspecified) | 33.7%
96 | COCC(=O)N1CCC2(CC1)NC(=O)c1ccccc12 | 46.7%
97 | CCc1nnc(CNC2CCc3nc(C(C)C)nn3C2)o1 (stereo unspecified) | -19.4%
98 | Nc1cnc(-c2cccc3c2CCNC3)cn1 | -0.178%
99 | CS(=O)(=O)c1cn[nH]c1C1CCCN(C(=O)Cn2cccn2)C1 (stereo unspecified) | 2.71%
100 | Cc1c(CCC(=O)N2CCCC2c2ccnc(N(C)C)c2)cnn1C (stereo unspecified) | 23%
101 | Cn1ccnc1CN1CCCN(C(=O)c2ccc(Cl)o2)CC1 | 29.1%
102 | CCCc1cnc(C)nc1N1CCC(Cc2cccc(C(N)=O)c2)C1 (stereo unspecified) | 52.2%
103 | Fc1cccc(CN2CCOCC3(CCN(C4CCOCC4)C3)C2)c1 (stereo unspecified) | 58.1%
104 | c1cnnc(N2CCCC(NCc3ccc(-n4ccnc4)cc3)C2)c1 (stereo unspecified) | 15.2%
105 | O=C1N(c2cccnc2)CCC12CCCN(Cc1cccnc1)C2 (stereo unspecified) | -52.3%
106 | COCC1CN(C(=O)c2ccco2)Cc2cn(C)nc21 (stereo unspecified) | -30.6%
